{"source": "PubChem BioAssay (NCATS)", "key": {"[1]": {"assay": "qHTS to identify inhibitors of the type 1 interferon - major histocompatibility complex class I in skeletal muscle: primary screen against the NCATS Mechanism Interrogation Plate v5.0 (MIPE) Libary (AID 1347411);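 further: plate controls were vehicle for no effect and reference inhibitor for full effect; nearly all actives have a fitted effect of over 65% in size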", "conditions": "iHSKM cells + IFN-b, HiBiT-tagged MHC-I luminescence, 24 h; series mostly up to 45.8 µM", "outline": "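Cells were genome-edited human myoblasts carrying a HiBit tag on endogenous HLA-B. They were treated with IFN-beta (4.0 ng/ml) and titrated compounds (top 46 uM) for 24 hrs before lytic HiBiT detection.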"}, "[2]": {"assay": "Primary qHTS for inhibitors of nuclear receptor binding SET domain protein 2 (NSD2) in an isogenic RCH-ACV NSD2 p.E1099K mutant (9B) (AID 1645876); further: potency means the concentration at half of the fitted maximal effect; nearly all actives have a fitted effect of over 70% in size", "conditions": "RCH-ACV NSD2 E1099K (9B) viability, CellTiter-Glo, 72 h; series mostly up to 44.9 µM"}, "[3]": {"assay": "Primary qHTS for inhibitors of nuclear receptor binding SET domain protein 2 (NSD2) in an RCH-ACV wild type WT cells (2C) (AID 1645877); further: potency means the concentration at half of the fitted maximal effect; nearly all actives have a fitted effect of over 70% in size", "conditions": "RCH-ACV NSD2 WT (2C) viability, CellTiter-Glo, 72 h; series mostly up to 44.9 µM"}, "[4]": {"target": "Glutathione peroxidase 1 (Homo sapiens) (UniProt P07203)", "sequence (P07203 whole entry, looked up)": "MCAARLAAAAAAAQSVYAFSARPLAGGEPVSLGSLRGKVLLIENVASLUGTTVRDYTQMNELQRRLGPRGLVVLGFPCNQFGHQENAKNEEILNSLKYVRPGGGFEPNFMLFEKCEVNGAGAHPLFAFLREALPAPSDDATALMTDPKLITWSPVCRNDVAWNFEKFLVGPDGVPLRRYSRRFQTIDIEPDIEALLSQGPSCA", "assay": "Primary qHTS Assay for Inhibitors of Recombinant Selenoprotein Glutathione Peroxidase 1 (GPX1) (AID 1845191); further: nearly all actives have a fitted effect of over 65% in size", "conditions": "recombinant GPX1, GR-coupled NADPH fluorescence, 15 min; series mostly up to 48.8 µM", "outline": "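Recombinant GPX1 (10 nM final) was preincubated with compound for 30 min at room temperature, then reacted with 1 mM GSH, 0.5 mM CHP, 0.5 mM NADPH and 100 nM glutathione reductase; NADPH fluorescence (340/450 nm) was read at 0 and 15 min.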"}, "[5]": {"target": "Phospholipid hydroperoxide glutathione peroxidase GPX4 (Homo sapiens) (UniProt P36969)", "sequence (P36969 whole entry, looked up)": "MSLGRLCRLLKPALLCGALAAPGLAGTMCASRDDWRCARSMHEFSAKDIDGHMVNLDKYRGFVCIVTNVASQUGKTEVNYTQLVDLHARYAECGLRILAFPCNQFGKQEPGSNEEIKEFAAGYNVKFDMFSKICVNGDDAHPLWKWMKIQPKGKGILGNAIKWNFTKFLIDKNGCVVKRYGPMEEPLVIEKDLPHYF", "assay": "Primary qHTS Assay for Inhibitors of Recombinant Selenoprotein Glutathione Peroxidase 4 (GPX4) (AID 1845192); further: on the % scale 0 is the no-effect control and ±100 the full control effect; nearly all actives have a fitted effect of over 65% in size", "conditions": "recombinant GPX4, GR-coupled NADPH fluorescence, 15 min; series mostly up to 50 µM", "outline": "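GR-coupled readout: 100 nM GR, 1 mM GSH, 0.5 mM NADPH; NADPH fluorescence (ex 340/em 450 nm) read at t=0 and after 15 min RT. GPX4 200 nM, preincubated 30 min with compound; substrate 0.5 mM CHP.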"}, "[6]": {"assay": "qHTS drug screen for cell cycle checkpoint inhibitors in PARPi-resistant BRCA-mutant ovarian cancer cell lines. (AID 1963452; calls by dose curve)", "conditions": "PEO1/OlaR viability, CellTiter-Glo luminescence, 96 h, stronger effect = lower value", "outline": "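PEO1, PEO4 and PEO1/OlaR ovarian cancer cells, 600 per well, exposed 96 h at 37C to a dilution series. Viability read by CellTiter-Glo luminescence, normalized to DMSO and empty wells; activity summarized as Z-AUC.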"}}, "note": "Results filed as inconclusive are left out. Calls of active or inactive are those of the source. Unless noted, the call rests on the fitted dose curve; in most records, active means well fitted curve in the direction sought with a large enough effect; inconclusive means small, poorly fitted or top-dose-only effect, or another doubt; inactive means no such curve, though single readings can be large; an effect the other way counts as inactive or inconclusive."}
{"smiles": "CCn1c(=O)c(-c2ccc(-c3cncc(C)n3)cc2Cl)cc2cnc(NCCC3CCN(C)CC3)nc21", "values": [{"measurement": "activity change, negative = inhibition", "setting": "[1]", "value": "-29.5% [at 5.1 µM] (inactive)"}, {"measurement": "Potency", "setting": "[2]", "value": "1180 nM (active)"}, {"measurement": "Potency", "setting": "[3]", "value": "1320 nM (active)"}, {"measurement": "outcome", "setting": "[4]", "value": "inactive [at 4.49 µM]"}, {"measurement": "activity change, negative = inhibition", "setting": "[5]", "value": "-3.33% [at 4.52 µM] (inactive)"}, {"measurement": "Z-AUC", "setting": "[6]", "value": "1.53 (inactive)"}, {"measurement": "Z-AUC", "setting": "[6]; measured here: PEO1 parental Z-AUC", "value": 0.823}, {"measurement": "Z-AUC", "setting": "[6]; measured here: PEO4 Z-AUC", "value": 1.06}]}
